Screening data: PubChem BioAssay, National Center for Advancing Translational Sciences (NCATS)
ELG1 DNA repair = inhibitors of ELG1-dependent DNA repair in HEK293T cells; AID 504467; 330,000 compounds, 2.3% hits; HEK293T ELG1-luciferase reporter, luminescence, 16 h; DNA damage induced by 5-fluorouridine; Potency, µM (doses to about 46.1 µM), inactives show at the highest dose activity change, negative = inhibition, actives largely listed as inhibitors; also: potency is read from the fitted curve at half-maximal effect; nearly all actives have a fitted effect of over 55% in size
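In this reporter screen, reduction of luminescence relative to DMSO vehicle indicated activity. Compounds and 5-fluorouridine were added together to 2,000 cells per well, incubated for 16 hr at 37 °C, then developed with ONE-Glo.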
HT1080-NT tox = kills 2HG-producing HT-1080-NT fibrosarcoma cells | HT-1080-NT fibrosarcoma viability, CellTiter-Glo ATP luminescence, 48 h | Potency, µM (series often up to 46.1 µM), inactives show at the highest dose activity, negative = less viability, most hits filed as cytotoxic | 360,000 compounds, 1.6% hits;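 also: NT is the 2HG producing partner of a matched IDH1 knockdown line; potency is read from the fitted curve at half-maximal effect; 0% = DMSO-treated cells and -100% = media-only wells without cells; nearly all actives have a fitted effect of over 55% in size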
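Luminescent CellTiter-Glo readout after 48 hours of compound exposure at 37 degrees C defined viability of HT-1080-NT cells. Activity was normalized to DMSO wells and cell-free media wells; concentration-response curves were fitted and assigned curve classes.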
IL1B secr inh = blocks inflammasome-driven IL-1 beta release; THP-1 LPS/ATP IL-1B secretion, AlphaLISA, 16 h; stronger effect = lower value; activity change, % at 57.5 µM; 360,000 compounds, 4.7% hits; AID 743279; in the data active = activity change below about -50%; inconclusive = mostly about -30% to -49%
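Secreted IL-1B measured by AlphaLISA bead assay after 16 h compound exposure of THP-1 cells; compounds (final up to 57.5 uM) added 1 h before LPS (250 ng/mL) and ATP (1.25 mM) stimulation; lower signal means less secretion.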
HT1080 IDH1KD tx = kills HT-1080 cells with IDH1 knockdown. 360,000 compounds, 2% hits. Potency, µM (doses to about 46.1 µM), for the others: at the top dose activity, negative = toxicity, usual class: cytotoxic. HT-1080 IDH1 knockdown viability, ATP luminescence, 48 h. AID 686971;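 also: potency is read from the fitted curve at half-maximal effect; 0% = DMSO wells and -100% = cell-free medium wells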
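Assay cells: HT-1080 with IDH1 knockdown, 750 per well, RPMI/5% FBS. Exposure: 48 h at 37 °C following 2 h pre-incubation. Read: CellTiter-Glo luminescence; fitted concentration-response, curve class assigned.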
TDP1 cell noCPT = qHTS for Inhibitors of human tyrosyl-DNA phosphodiesterase 1 (TDP1): qHTS in cells in absence of CPT; 420,000 compounds, 15% hits; Potency, µM (doses to about 46.2 µM), for inactives: top-dose activity change, negative = growth inhibition, most hits filed as inhibitors; AID 686978, 2013; DT40 Tdp1-/- hTDP1 cells, no CPT, ATP luminescence, 48 h; also: potency is read from the fitted curve at half-maximal effect; nearly all actives have a fitted effect of over 55% in size
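Compound effects on proliferation are scored in DT40 Tdp1-/-;hTDP1 cells in the absence of CPT. ATP levels (CellTiter-Glo luminescence) are recorded after a ≥48 hr, 37 °C incubation.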
DT40 TDP1 CPT = growth inhibition of DT40 Tdp1-/-;hTDP1 cells with camptothecin (screen for TDP1 inhibitors); 420,000 compounds, 12% hits; Potency, µM (top dose mostly 46.2 µM), for the others: at the top dose activity change, negative = growth inhibition, most hits filed as inhibitors; chicken DT40 Tdp1-/-;hTDP1 cells + 20 nM CPT, ATP luminescence, 48 h; also: potency is read from the fitted curve at half-maximal effect; nearly all actives have a fitted effect of over 55% in size
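Chicken DT40 Tdp1-/- cells complemented with human TDP1, 400 cells/well, exposed to compounds plus 20 nM camptothecin for at least 48 h at 37 C; viability read as ATP content by CellTiter-Glo luminescence.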
Numbers without * were called inactive; ? = inconclusive; · = no result shown; ! = repeats disagree; [ ] = remark or other dose. Sampled rows, rich in hits. Any-hit rate of the full collection: about 19%. Unless noted, calls follow the shape of the dose curve; as a rule, active = well fitted curve in the direction sought with a large enough effect; inconclusive = small, poorly fitted or top-dose-only effect, or another doubt; inactive = no such curve, though single readings can be large; an effect the other way counts as inactive or inconclusive. Unless noted, % is scaled to controls: 0 for no effect and ±100 for the full control effect.

SMILES	ELG1 DNA repair	HT1080-NT tox	IL1B secr inh	HT1080 IDH1KD tx	TDP1 cell noCPT	DT40 TDP1 CPT
Cc1cc(C)n(CC(O)COc2ccc(Cl)cc2Cl)n1 (stereo unspecified)	?	11%	-52*	13%	21µM*	?
CC(=O)c1cccc(Nc2nc(N3CCOCC3)nc(N3CCOCC3)n2)c1	?	-8%	-20	8%	?	?
Cc1ccc(-c2cc(N)n(Cc3ccc(Cl)cc3)n2)cc1	?	-24%	14	-28%	?	?
Cc1csc(NC(=O)c2cc3c(s2)CCCCC3)n1	?	?	-63*	?	15µM*	?
CCCCOc1cccc(C(=O)NNC(=S)NC2CCCCC2)c1	?	-10%	3	-13%	16µM*	?
COc1ccc(CN2C(=O)CCC2(C)c2nnnn2-c2ccc3c(c2)OCCO3)cc1 (stereo unspecified)	·	6%	37	6%	-23%	-14%
CCOc1cc(NC(=O)c2ccco2)c(OCC)cc1NC(=O)Cc1cccc(OC)c1	?	-9%	-21	-17%	26µM*	?
COc1ccc(B(O)O)c(CN2CCN(C(=O)OC(C)(C)C)CC2)c1	·	4%	-8	3%	1%	4%
S=C(NCc1ccncc1)Nc1ccc(Cl)c(Cl)c1	-26%	-21%	-61*	?	?	?
CC(C)NC(=O)C1(C)CCN1C(=O)c1ccccc1F (stereo unspecified)	·	?	31	12%	-3%	-14%
CCN1C(=O)CCN(C2CCCC2)c2nc(Nc3ccc(C(=O)NC4CCN(C)CC4)cc3OC)ncc21	·	?	52	21µM*	7.3µM*	5.2µM*
COc1ccc(C(CNC(=O)COc2ccccc2C)N2CCOCC2)cc1 (stereo unspecified)	-1%	1%	0	12%	16µM*	21µM*
COc1cc(C(=O)CC2(O)C(=O)N(Cc3ccccc3Cl)c3ccccc32)cc(OC)c1OC (stereo unspecified)	·	·	·	·	5.2µM*	5.8µM*
O=C(NCCc1ccc(F)cc1)C(=O)NCC(c1ccc2c(c1)OCO2)N1CCOCC1 (stereo unspecified)	·	·	·	·	-7%	-5%
CC(=O)NC(C)(c1ccccc1)c1nc(-c2ccncc2)cs1 (stereo unspecified)	·	19%	3	5%	-20%	-8%
Cc1nn(C)c(C)c1S(=O)(=O)N1CCCC(C(=O)N2CCN(c3ccccc3)CC2)C1 (stereo unspecified)	-16%	-1%	16	2%	23µM*	16µM*
CCN(CC)C(=O)Oc1ccc2ccccc2c1Br	?	?	-60*	?	?	-6%
CC1CCCN(C(=S)Nc2ccc(F)cc2)C1 (stereo unspecified)	-14%	15%	-13	9%	-12%	16%
O=C(CC(SCc1ccco1)c1ccc(O)cc1)c1cccs1 (stereo unspecified)	?	-12%	-52*	-4%	23µM*	?
CC(Sc1ncc(C(F)(F)F)cc1Cl)C(=O)NCC1CCCO1 (stereo unspecified)	-19%	3%	-10	1%	-11%	1%
CC(C)Nc1nc(Nc2ccc(F)cc2)c2sccc2n1	·	-24%	-5	-18%	?	26µM*
CC(=O)Nc1ccc(NC(=O)CSc2n[nH]c(-c3cccs3)n2)cc1	-5%	-10%	-11	-2%	-4%	-2%
CCC/C(=N\NC(=O)c1ccc(OC)c(OC)c1)c1ccccc1	-29%	10%	11	-2%	-29%	-16%
O=C(Cc1ccc(Cl)cc1)Nc1cccnc1Cl	·	9%	-28	13%	-4%	6%
CC(=O)c1ccc2c(c1)C1C=CCC1C(c1cc3c(cc1Br)OCO3)N2 (stereo unspecified)	-1%	5.8µM*	97	3.7µM*	4.6µM*	3.7µM*
SMILES	ELG1 DNA repair	HT1080-NT tox	IL1B secr inh	HT1080 IDH1KD tx	TDP1 cell noCPT	DT40 TDP1 CPT
CCc1c(C)nc(SCC(=O)c2cccs2)c(C#N)c1C	?	-6%	-99*	-25%	?	?
C[C@@H]1CN([C@@H](C)CO)C(=O)c2cc(NC(=O)c3ccccc3)ccc2O[C@@H](C)CCCCO[C@@H]1CN(C)S(=O)(=O)c1ccc(F)cc1	·	-6%	-18	-10%	21µM*	?
Cc1nn(-c2ccccc2)c(Cl)c1/C=N/Nc1nc2ccccc2[nH]1	?	?	-5	?	-28%	?
Cc1c(NC(=O)c2cccc3c(Cl)cccc23)cccc1-c1nc2ccccc2o1	·	·	·	·	21µM*	15µM*
S=c1[nH]nc(-c2cccc3ccccc23)n1-c1cccnc1	2%	4%	24	16%	-11%	12%
Cc1cccc(N(C)S(=O)(=O)c2ccc3[nH]cc(C(=O)N4CCOCC4)c(=O)c3c2)c1	1%	8%	30	7%	?	-28%
Cn1c(=O)n(C)c2cc(S(=O)(=O)NCCc3ccccc3)ccc21	?	-2%	18	-12%	23µM*	23µM*
O=C(Cc1c(F)cccc1Cl)N/N=C/c1cccnc1	10%	7%	-16	8%	18%	1%
C=CC[n+]1c(-c2ccc(Cl)cc2Cl)csc1Nc1c(C)n(C)n(-c2ccccc2)c1=O	?	21µM*	-80*	15µM*	3.7µM*	5.2µM*
O=c1[nH]c(/C=C2\C=Nc3ccccc32)c(O)n1Cc1ccccc1F	?	-22%	-97*	?	?	?
CCOc1ccc(-c2nnn(CC(=O)NCc3ccco3)n2)cc1OCC	14%	12%	-14	8%	2%	0%
Cc1ccc2nc(-c3ccccc3)c(Cc3cccc(F)c3)n2c1	·	?	22	?	21µM*	?
COc1cccc(/C=N/NC(=S)Nc2cccnc2)c1	?	-2%	-6	1%	4.6µM*	2.3µM*
CCOc1ccc(CN2CCN(C(=O)c3cccc(F)c3)CC2)cc1	?	?	-60*	8%[9.24 µM]	-22%	-25%
Cn1c(=S)c2[nH]c(SCCN)nc2n(C)c1=O	·	-15%	23	-6%	5.8µM*	5.8µM*
